This note sets out measurements from PubChem BioAssay AID720518 (National Center for Advancing Translational Sciences (NCATS), 2013).

Inconclusive results are not listed. Entries that show only a call come without a potency. Active and inactive are the calls of the source. Calls follow the shape of the full dose curve.
Potency is read from the fitted curve at half-maximal effect.

A short description of the assay: qHTS for Inhibitors of Cell Surface uPA Generation: Wild-type Protective Antigen (WT-PrAg) Counterscreen for Cherry-picked Compounds. Particulars: cells, WT protective antigen toxicity counterscreen; series mostly up to 115 µM. (qHTS replaces the single test concentration by a dilution series.)
For the compound `CC(C)C1Oc2ccccc2N(CC(=O)NC2CCCCC2)C1=O` (stereo not given), the Potency is 36.9 µM (active). Regarding `COc1cccc(C(=O)NCC(c2ccco2)N2CCc3ccccc3C2)c1` (stereo not given), the Potency result is “inactive”.

Regarding `COc1cccc(C(=O)NCc2ccc3[nH]c(C)cc3c2)c1`, the Potency result is “inactive”.

With `O=C(COC(=O)c1cccc([N+](=O)[O-])c1)NNC(=O)c1cccs1`, the Potency entry was “inactive”.

Take `Cc1ccc(Cl)cc1NC(=O)c1ccccc1OCC(=O)N1CCOCC1`: the Potency entry is “inactive”. On to `Cc1nc(N2CCN(c3ccc(Cl)cc3)CC2)[nH]c(=O)c1C`, for which the Potency entry is “inactive”. Next, `CC(=O)COc1ccc2c(-c3cccc([N+](=O)[O-])c3)cc(=O)oc2c1`: “inactive”.

Regarding `Cc1cccc(N2C(=O)N3[C@H](c4ccc(F)cc4)[C@@H]4C(=O)N(C5CCCCC5)C(=O)[C@@H]4[C@]3(Cc3ccc(Cl)cc3)C2=O)c1`, the Potency entry was “inactive”. The same measure for `CCOc1ccc(N(CC(=O)Nc2ccc(CC)cc2)S(=O)(=O)c2c(C)[nH]c(=O)[nH]c2=O)cc1`: “inactive”. The same measure for `CN(Cc1ccc(C(C)(C)C)cc1)C(=O)Cc1ccc(S(=O)(=O)N2CCOCC2)s1`: “inactive”; for `CCn1nc(NS(=O)(=O)c2ccccc2)c2cc3cc(C)ccc3nc21`: “inactive”; for `CCC(C(=O)NCc1ccc(C)cc1)c1ccccc1` (stereo not given): “inactive”.

As for `COc1ccc2[nH]cc(S(=O)(=O)c3ccc(C(C)C)cc3)c(=O)c2c1`, the Potency result is “inactive”. Next, `COCC(=O)N1CCC(n2nccc2NC(=O)c2ccccc2OC)CC1`: “inactive”. Next, `C/C(=N\NC(=O)c1cccc([N+](=O)[O-])c1)c1cccnc1`: “inactive”; `Cc1ccc(S(=O)(=O)N2CCN(C(=O)c3n[nH]c(=O)c4ccccc34)CC2)cc1`: “inactive”; `O=C1OCC/C1=C\c1ccc(O)cc1`: “inactive”. The same measure for `Cc1cc(NC(=O)COc2cccc([N+](=O)[O-])c2)no1`: “inactive”; for `Cc1ccc(NC(=S)N2CCN(Cc3ccc4c(c3)OCO4)CC2)c(C)c1`: “inactive”; for `Cn1cnc([N+](=O)[O-])c1Sc1ccc(Br)cc1`: “inactive”.

`COc1ccc(CCNC(=O)CSc2nc(N)c3c(C)c(C)oc3n2)cc1OC`: the Potency entry was “inactive”.

As for `C[C@H](O)[C@@H]1C(=O)N2CCc3ccc(-c4cccc(F)c4)cc3[C@@H]2C[C@@H]1N(C)C(=O)C(C)(C)C`, the Potency result was “inactive”. Take `CC(=O)Nc1sc(C)c(C)c1C(=O)OCC(=O)NC(C)c1ccccc1` (stereo not given): the Potency entry was “inactive”. The same measure for `O=C(O)c1ccc(-n2nnnc2SCc2cccc(Br)c2)cc1`: “inactive”; for `O=C(Nc1ccc(Cl)cc1)Nc1nnc(-c2ccncc2)s1`: “inactive”. As to `COc1ccc(C(=O)NCC(=O)N/N=C/c2c(C)[nH]c3ccccc23)cc1`, the Potency result was “inactive”. Regarding `COc1ccc(-c2csc(NC(C)c3nc4cc(C(=O)NCCCO)ccc4n3Cc3ccc(C)cc3)n2)cc1` (stereo not given), the Potency result is “inactive”. Next, `COc1ccc(/C(C)=N/N2CCOCC2)c(O)c1`: “inactive”; `O=C(c1ccc(F)c([N+](=O)[O-])c1)N1CC2CC(C1)c1cccc(=O)n1C2` (stereo not given): “inactive”; `O=C(O)CCc1nn2c3ccccc3n(CC(=O)O)c2nc1=O`: “inactive”. For the compound `COc1ccc(CN2CCN(Cc3ccc(C(F)(F)F)cc3)CC2)cc1`, the Potency result is “inactive”.

As for `O=C(NCCc1ccccc1)C1CCC(=O)N(Cc2cccc(C(F)(F)F)c2)C1` (stereo not given), the Potency result is “inactive”. With `COc1ccc(-c2nn(CCC#N)cc2C(=O)Nc2cccc([N+](=O)[O-])c2)cc1OC`, the Potency entry was “inactive”. Next, `Cc1noc(C)c1COc1ccc(C(=O)O)cc1`: “inactive”; `COc1ccc(CN2CCNC(=O)C2CC(=O)NCC2CCOCC2)cc1C` (stereo not given): “inactive”.

On to `COCCNC(=O)C(c1c[nH]c2ccccc12)N(C(=O)c1snc(C(N)=O)c1N)c1cccc(OC)c1` (stereo not given), for which the Potency entry was “inactive”. For the compound `Cc1oc2c(Cl)c(Cl)c(O)c(CN(C)C)c2c1C(=O)c1ccc(Cl)cc1`, the Potency entry is “inactive”. Take `COc1cc(C(=O)Nc2nnc(C)s2)cc(OC)c1OC`: the Potency result is “inactive”. On to `CS(=O)(=O)N1CCC(C(=O)Nc2ccccc2)CC1`, for which the Potency result is “inactive”. The same measure for `C=CCc1cc(S(=O)(=O)c2ccc(O)c(CC=C)c2)ccc1O`: “inactive”.
